# Bioassay records as filed in PubChem.
# VDR inhibitor: Inhibitors of the vitamin D receptor (VDR): qHTS. AID 504847, 2011. VDR-SRC2-3 peptide fluorescence polarization, 2 h. Potency, µM, inactives show max response, negative = inhibition, actives largely listed as inhibitors. 400,000 tested, 0.93% active
#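 FP read-out; VDR + SRC2-3 coactivator peptide; 23 nl compound by pintool; 2 h RT incubation; reagents held at 4 deg C, protected from light.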
# Sfp inh: qHTS Assay for Inhibitors of Bacillus subtilis Sfp phosphopantetheinyl transferase (PPTase) | Biochemical Sfp PPTase activity, qHTS | Potency, µM, for inactives: largest response in the series, negative = inhibition, most hits filed as inhibitors | 310,000 tested, 3.5% active;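 also: the enzyme is Sfp with the accession as filed and its product quenches rhodamine fluorescence; 0% = enzyme reaction without inhibitor and -100% = no enzyme wells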
#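 After 15 min at room temperature with compound, 15 nM Sfp received 5 uM rhodamine-CoA plus 12.5 uM BHQ-2-ybbR (50 mM Hepes pH 7.6, 10 mM MgCl2). Rate came from the fluorescence difference over 30 min, ex 525/em 598 nm.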
# Tau ThT inhib: qHTS for Inhibitors of Tau Fibril Formation, Thioflavin T Binding; Microtubule-associated protein tau (Homo sapiens), P10636; recombinant tau K18 P301L, heparin-induced fibrillization, ThT fluorescence; Potency, µM (highest dose often 57.4 µM), inactives show top-dose activity, negative = inhibition, usual class: inhibitors; 270,000 tested, 2.1% active; AID 1460, 2008; also: nearly all actives have a fitted effect of over 55% in size
# Target sequence (P10636 561-689 P618L limits assumed): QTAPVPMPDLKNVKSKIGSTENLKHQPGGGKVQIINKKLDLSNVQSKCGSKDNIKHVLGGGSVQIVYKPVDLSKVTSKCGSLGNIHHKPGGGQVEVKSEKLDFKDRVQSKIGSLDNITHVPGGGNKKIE
#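 Heparin-induced (20 uM) aggregation of recombinant human K18 P301L tau, 15 uM unlabeled with 0.24 uM labeled, pH 7 acetate buffer, 6 hr at 37 C with compound. Fibrils quantified by 30 uM ThT fluorescence after 1 hr ambient incubation.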
# Tau fluor counter: Counterscreen qHTS for Inhibitors of Tau Fibril Formation, Fluorescence Polarization; tau K18 P301L Alexa594 fluorescence, heparin fibrillization; Potency, µM (doses to about 57.7 µM), without a hit: at the top dose activity change, negative = decrease; 280,000 tested, 0.93% active; also: nearly all actives have a fitted effect of over 55% in size
#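 Human tau K18 P301L (15 uM unlabeled, 0.24 uM Alexa 594-labeled) in 100 mM sodium acetate pH 7 with 20 uM heparin, 6 hr at 37 C. ThT 30 uM added, 1 hr ambient; Alexa 594 FP and total fluorescence read at 555/632 nm.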
# Tau FP inhib: qHTS for Inhibitors of Tau Fibril Formation, Fluorescence Polarization | Microtubule-associated protein tau (Homo sapiens), P10636 | K18 P301L tau heparin fibrillization, Alexa594 FP, 6 h | Potency, µM (doses to about 57.7 µM), for inactives: top-dose activity, negative = inhibition, usual class: inhibitors | 280,000 tested, 0.39% active | AID 1468, 2008; also: nearly all actives have a fitted effect of over 55% in size
#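 Heparin (20 uM) drove fibril formation of recombinant tau K18 P301L, 15 uM unlabeled with 0.24 uM Alexa 594 label, for 6 hr at 37 C in 100 mM sodium acetate pH 7. Fluorescence polarization (555/632 nm) read 1 hr after 30 uM ThT.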
# PLK1 PBD inh: qHTS for Inhibitors of PLK1-PDB (polo-like kinase 1 - polo-box domain): Primary Screen; AID 720504, 2013; 360,000 tested, 2.8% active; Potency, µM, without a hit: max response, negative = inhibition, hits mostly inhibitors; Plk1 PBD binding of FITC phosphopeptide, fluorescence polarization; also: series mostly up to about 57 µM; nearly all actives have a fitted effect of over 65% in size
# * hit, by the source's call; ? = inconclusive; nt = no result shown; ! = not active in a repeat. Hits are enriched below; roughly 6% of the tested compounds scored in any of these assays. Calls follow the shape of the dose curve; as a rule, active = well fitted curve in the direction sought with a large enough effect; inconclusive = small, poorly fitted or top-dose-only effect, or another doubt; inactive = no such curve, though single readings can be large; an effect the other way counts as inactive or inconclusive. Unless noted, % is scaled to controls: 0 for no effect and ±100 for the full control effect; potency is read from the fitted curve at half-maximal effect.
SMILES,VDR inhibitor,Sfp inh,Tau ThT inhib,Tau fluor counter,Tau FP inhib,PLK1 PBD inh
O=C1NC(=S)N(c2ccc(F)cc2)C(=O)/C1=C/c1ccco1,nt,25µM*,nt,nt,nt,nt
COc1cc(OC)c(/C=C2/C(=O)Nc3ccccc32)c(OC)c1,35%,nt,?,-12%,5%,nt
O=C1C(Cc2cnc[nH]2)NC(=S)N1c1ccccc1 (stereo not drawn),12%,50µM*,nt,nt,nt,-9%
Cn1cccc1/C=C1\C(=O)NC(=O)N(Cc2ccco2)C1=O,-29%,-20%,?,-24%,1%,24µM*
CCn1c(O)c(C=NCc2cccs2)c(=O)[nH]c1=O,?,24%,0%,-1%,3%,15µM*
Nc1ncnc2c1ncn2[C@@H]1O[C@H](COP(=O)(O)CP(=O)(O)OP(=O)(O)O)[C@@H](O)[C@H]1O,4%,56µM*,6%,-4%,-5%,nt
COc1cc(/C=C2/C(=O)N(c3ccccc3)N=C2C)ccc1OS(=O)(=O)c1ccccc1,nt,-22%,14µM*,?,-22%,nt
COc1ccc(-c2nc3ccccc3c(=O)n2-c2ccc(OC)cc2)cc1,-9%,-1%,-11%,-9%,-1%,-7%
COc1ccc2c(c1)c(CCN1CCOCC1)c(C)n2C(=O)c1cccc(Cl)c1Cl,-16%,?,-17%,-27%,-2%,nt
COc1cc(C=C2C(=O)NC(=O)NC2=O)ccc1OS(=O)(=O)c1ccccc1[N+](=O)[O-],45µM*,50µM*,nt,nt,nt,2.7µM*
C[C@@H]1C[C@H](C)C[C@H](C)[C@@H](O)CC(=O)O[C@H]([C@H]2CCC[C@H]2C(=O)O)C/C=C/C=C(/C#N)[C@H](O)[C@@H](C)C1,?,5%,nt,nt,nt,nt
CCCCC/C=C\C/C=C\C/C=C\C/C=C\CCCC(N)=O,-1%,28%,-2%,-2%,-1%,nt
CC(C)C[C@H]1C(=O)N2CCC[C@@H]2[C@]2(O)O[C@](NC(=O)[C@H]3C=C4c5cccc6[nH]c(Br)c(c56)C[C@H]4N(C)C3)(C(C)C)C(=O)N12,-13%,-11%,nt,nt,nt,nt
CCCCC/C=C\C/C=C\C/C=C\C/C=C\CCCC(=O)NCCc1ccc(O)c(O)c1,40µM*!,45µM*!,?,?,?,nt
Nc1ccc2ccccc2c1,12%,nt,nt,nt,nt,-9%
CN(CCc1ccccn1)Cc1ccc(Cl)cc1,-9%,?,8%,4%,3%,-4%
Cc1ccc(-n2c(C)cc(/C=C3/C(=O)NC(=O)N(C)C3=O)c2C)cc1,17%,-17%,?,-15%,-7%,-14%
O=C1NC(=S)N(c2ccc(Cl)cc2)C(=O)/C1=C/N1CCN(C(=O)c2ccco2)CC1,11%,45µM*,-7%,-25%,?,?
CN1CCN2c3ccc(N)cc3CC3(C(=O)NC(=O)NC3=O)C2C1 (stereo not drawn),-2%,22µM*,nt,-22%,-12%,-6%
O=C1NC(=O)N(c2ccccc2F)C(=O)/C1=C/c1ccc(Oc2ccc([N+](=O)[O-])cn2)cc1,79µM*,50µM*,?,-30%,-16%,6µM*
CCOP(=O)(/C(C#N)=C(\C)O)c1ccccc1 (stereo not drawn),-14%,20%,0%,2%,4%,21µM*
